Measurements as given in PubChem BioAssay AID2018 (Sanford-Burnham Center for Chemical Genomics, 2009).
In all, about 1,200 compounds went through this assay and about 600 (50%) were called active. Cut-off read from the data, not from the text of the source: active = inhibition above about 42%; inactive = the rest. So high a share suggests a set chosen from earlier hits. Some of the results follow. Potency and affinity values are given separately.

These molecules were tested against SUMO-conjugating enzyme UBC9 (Homo sapiens) (UniProt P63279) (assay: SUMOylation inhibitor hit validation, confirmation, SUMOylation inhibitor project, biochemical, AlphaScreen (AID 2018)). Settings: AlphaScreen in vitro SUMOylation assay; at 35 µM; stronger effect = higher value.
Chain of SUMO-conjugating enzyme UBC9 (Homo sapiens) (P63279 whole entry, looked up): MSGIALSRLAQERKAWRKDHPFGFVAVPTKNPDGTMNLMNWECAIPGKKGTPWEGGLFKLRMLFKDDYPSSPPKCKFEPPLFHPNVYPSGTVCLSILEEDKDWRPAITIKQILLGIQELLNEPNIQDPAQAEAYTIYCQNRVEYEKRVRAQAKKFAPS

inhibition, inactive:
Cc1ccc(NC(=O)Nc2cccn(Cc3c(F)cccc3Cl)c2=O)cc1 14.6%
CN(C)S(=O)(=O)c1cc(NC(=O)CNCc2ccccc2)ccc1Cl -19.5%
O=C(Cc1cccc2ccccc12)NN1C(=O)/C(=C\c2cccnc2)SC1=S 29.3%
COc1ccccc1NC(=O)Cn1nc(C)n2cccc2c1=O 0.4%
C=CCc1cccc(/C=N/NC(=O)CNc2cccc3ccccc23)c1O 25.1%
O=C(CNc1cccc2ccccc12)N/N=C/c1ccc([N+](=O)[O-])cc1 -19.8%
CCCN(CC1CC1)c1nc(N)c2c(N)nc(OC)cc2c1C#N 16.9%
O=C(Cc1ccccc1)Nc1nnc(-c2ccco2)s1 11.3%
CC(C)Cn1c(N)c(C(=O)NCc2cccs2)c2nc3ccccc3nc21 -100%
O=c1c2cc(N3CCOCC3)ccc2[nH]c(=S)n1Cc1ccccn1 2.9%
COc1ccc(-c2cc(-c3ccccc3)n3ncnc3n2)cc1 5.5%
Oc1ccc(N=Cc2ccc(OCc3ccccc3)cc2)cc1 25.2%
Cc1nc2ccc(NC(=O)NCc3ccco3)cc2s1 -8.1%
N#Cc1c(N)nc2c(c1-c1ccc3c(c1)OCO3)CCc1ccccc1-2 -58.5%
Cc1cc[n+](-c2[nH]c(=O)sc2/C=N/N=C(\[O-])c2ccncc2)cc1 -9.7%
Nc1c(Cl)cc(NC(=O)c2ccccc2C(=O)O)cc1Br 8%
Nc1ccc(N2CCN(CCCCN3C(=O)C4CCCN4C3=O)CC2)cc1 (centres undefined) 29.6%
COc1ccc2c(c1)C(C)=CC(C)(C)N2C(=O)Nc1ccccc1 38.7%
COc1ccc(NC(=S)Nc2cccc3ccccc23)cc1OC 10.7%
Cc1cc(C)cc(Oc2coc3c(CN(C)C)c(O)ccc3c2=O)c1 10.6%
CCOc1ccc(NC(=S)Nc2cccc3ccccc23)cc1 4.4%
Cc1cccc(N(C)C(=O)c2cc3c(=O)[nH]c4ccc(C)cc4c3s2)c1 37.8%
COc1ccc(/C=C2/C(=O)N(c3ccccc3)N=C2C)cc1OC 38.1%
CN(C)C=Nc1ccc2nn(-c3ccccc3)nc2c1 -10.8%
COCCn1c(-c2ccco2)nc2nc3ccccc3nc21 19.2%
O=C(c1csc(Nc2cccc3ccccc23)n1)N1CCCC1 19.2%
Cc1ccc(C)c(NC(=S)Nc2cccc3cnccc23)c1 16.2%
N#Cc1c(N)n(CCNC(=O)c2ccccc2)c2nc3ccccc3nc12 29.4%
COc1ccc(-n2c(N)c(C(=O)NCc3ccco3)c3nc4ccccc4nc32)cc1OC 33.2%
O=C(c1cccc2cccc(O)c12)N1CCCCC1 14.8%
C[C@@H]1CN=C2N(CCNC(=O)CCC3CCCCC3)[C@H](Cc3ccc(O)cc3)CN21 6%
CC(=O)Nc1cccc(NC(=S)Nc2cccc3ccccc23)c1 28.9%
Nc1ccc(N(CCO)CCO)cc1 38.6%
Cc1cc(N2C(=O)c3ccc(C(=O)Nc4ccc(O)cc4C(=O)O)cc3C2=O)no1 39.8%
O=[N+]([O-])c1c(NCCO)cc(N2CCCCCC2)c2nonc12 6%
COc1ccc(-c2ccnc3nc(/N=C/N(C)C)nn23)cc1 -8.3%
COc1ccc(C=Nc2ccc3[nH]ncc3c2)c(O)c1 19.3%
O=C(Cc1cccs1)N/N=C/C=C\c1ccco1 26%
Fc1cccc(NC(=S)Nc2cccc3ccccc23)c1 24.1%
CCOc1ccc(C2C=C(c3ccccc3)Nc3ncnn32)cc1 (centres undefined) 13.5%
Cc1onc(-c2ccccc2Cl)c1C(=O)NCc1ccco1 32.5%
Cc1cc(-c2csc(N)n2)c(C)n1Cc1ccco1 21.9%
CN(C)/C=N/c1nc2nccc(-c3ccc(F)cc3)n2n1 1.6%
Oc1cccc2c(NC(=S)Nc3ccc(OC(F)F)cc3)cccc12 27.3%
COCCn1c(N)c(C#N)c2nc3ccccc3nc21 29.5%
Cc1cc2c(NC(=O)Nc3ccccc3)cccc2nn1 26.1%
CC(=O)c1sc2nc(-c3ccco3)ccc2c1N 40%
CN(C)/C=N/c1nc2nccc(-c3cccc(Cl)c3)n2n1 -11.7%
O=C1CCN(c2ncccc2[N+](=O)[O-])CC1 -9.6%
Cc1cc2c(NC(=O)Nc3ccc(F)cc3)cccc2nn1 10.5%
CN(C)CCNS(=O)(=O)c1ccc2c3c(cccc13)C(=O)N2 15.4%
Cc1oc2c(c(C)cc3oc(=O)c(CC(=O)N[C@H](C(=O)O)C(C)C)c(C)c32)c1C 10.7%
Cc1[nH][nH]c(=O)c1C(c1c(C)[nH][nH]c1=O)c1cn(Cc2cccc3ccccc23)c2ccccc12 32.5%
Cc1ccc(S(=O)(=O)c2c(N)n(/N=C/c3ccco3)c3nc4ccccc4nc23)cc1C 26.1%
CN(C)c1ccc(/C=N/Nc2cc(N3CCOCC3)nc(N3CCOCC3)n2)cc1 39.5%
CC(=O)Nc1ccc(-c2nc3ccc(NC(C)=O)cc3o2)cc1 25.1%
S=C(Nc1ccc2nsnc2c1)N1CCCCCC1 28.1%
CC(C)NC(=O)N1CCC(n2nccc2NC(=O)CCOc2ccccc2)CC1 9%
COc1ccc2c(c1)-c1nc(/N=C/c3cccc(OC)c3O)sc1CC2 28.4%
Cc1ccc(S(=O)(=O)NNC(=O)Nc2cccc3ccccc23)cc1 9.6%
Cc1c(C(=O)c2ccc(F)cc2F)c2ccccn2c1CCC#N 15.4%
Oc1ccc(C=Nc2cccc3ncccc23)c(O)c1 27.7%
CCOc1ccc(N2CC(C(=O)NCc3ccc(F)cc3)CC2=O)cc1 (centres undefined) 6.3%
COc1cc(OC)cc(-c2nc(-c3ccccc3)no2)c1 -70.2%
COCCNC(=O)CCC1CCN(Cc2ccc(-c3ccccc3)cc2)CC1 -1.3%
Cn1c(CNc2ccc(O)cc2)nc2ccccc21 16.9%
O=C(Nc1ccc(Cl)c(Cl)c1)Nn1cnnc1 -10.6%
O=C(O)c1cccc([N+](=O)[O-])c1C(=O)Nc1cccc2ccccc12 -1.9%

inhibition, active:
Nc1nnc(CC(=O)N/N=C/c2cc([N+](=O)[O-])cc(Br)c2O)s1 102%
Nc1ccc(Br)c2cccnc12 49%
Cc1n[nH]c(=S)n(NC(=O)/C=C/C(=O)Nn2c(=S)[nH]nc(C)c2=O)c1=O 101%
O=C1C=C(O)CC(c2ccco2)C1 (centres undefined) 47.7%
Cc1cc(=O)[nH]c(-n2[nH]c(C)cc2=O)n1 78.7%
Cc1ccc(NC(=O)CSc2nnc(-c3ccco3)c(-c3ccco3)n2)cc1 97.9%
COc1ccc(S(=O)(=O)C(C#N)c2nc3ccccc3nc2N2CCCC(C)C2)cc1 (centres undefined) 49.9%
O=C1Nc2ccc(C(F)(F)F)cc2N2CCCC12 (centres undefined) 46.5%
CCC(=O)OCCNc1cc(Sc2nc3ccccc3s2)c2nonc2c1[N+](=O)[O-] 46.1%
Nc1ccc(N2CCCCC2)c2nonc12 78.2%
COC1=C(Nc2ccc(O)cc2)C(=O)c2ccccc2C1=O 74.4%
CC1CCCN(C2=C(NS(=O)(=O)c3ccc(Br)cc3)C(=O)c3ccccc3C2=O)C1 (centres undefined) 55.3%
COc1ccc(C(=O)Nc2nc3c(s2)Cc2cc(OC)ccc2-3)cc1 59.7%
N#Cc1sc2nc(-c3ccccc3)cc(-c3ccco3)c2c1N 96.1%
O=C1C=C(NCc2ccccc2)c2ccccc2C1=O 102%
Nc1nc(-c2ccco2)c(-c2ccco2)s1 55.9%
CCN1C(=O)c2cccc3c(N)ccc1c23 50%
O=C(/C=C\c1ccco1)c1ccc(NC(=O)c2ccco2)cc1 56.4%
COC1=C(Nc2ccccc2OC)C(=O)c2ccccc2C1=O 96.4%
Cc1ccc(/C=c2\sc3nc(-c4ccco4)nn3c2=O)o1 83.3%
Cc1ccc(S(=O)(=O)c2cc3c(=O)n4ccccc4nc3n(Cc3ccco3)c2=N)cc1C 45.2%
O=C1C=C(N2CCOCC2)c2ccccc2C1=O 102%
C[n+]1cccc2cccc([O-])c21 101%
CCOc1cc(CNc2ccc(N3CCN(C(C)=O)CC3)cc2)cc(Br)c1OC 45.3%
O=C1C2C3C=CC(C3)C2C(=O)N1CNc1ccc(O)cc1 (centres undefined) 92.9%
COc1ccccc1C1Nc2cccc3cccc(c23)N1 77.6%
Cn1c(=O)c(Nc2ccc(O)cc2)c2c3c(cccc31)C(=O)c1ccccc1-2 91.8%
COc1cc(C)c2c(c1C=O)Oc1c(c(C)c(O)c3c1C(O)OC3=O)OC2=O (centres undefined) 95%
Oc1cccc(C=Nc2cccc3ccccc23)c1O 59%
O=C(CC1CS(=O)(=O)CC1CC(=O)Oc1ccccc1F)Oc1ccccc1F (centres undefined) 102%
Oc1ccccc1N=Cc1c(O)ccc2ccccc12 56.9%
